An excerpt weighted towards active compounds, which were near 19% of everything screened.
KB-V1 cytotox: KB-V1 MDR subline cytotoxicity. actives 3.4% (n = 400,000). KB-V1 MDR cells viability, CellTiter-Glo, 72 h. AID 1347076. Potency, µM (titrated, usually from 46.1 µM), actives largely listed as cytotoxic; note: nearly all actives have a fitted effect of over 60% in size
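qHTS viability screen in drug-selected KB-V1 MDR cells: 72 h compound treatment at 37 degrees C, ATP luminescence end point.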
DT40 TDP1 no CPT: qHTS for Inhibitors of human tyrosyl-DNA phosphodiesterase 1 (TDP1): qHTS in cells in absence of CPT | DT40 Tdp1-/- hTDP1 cells, no CPT, ATP luminescence, 48 h | Potency, µM (doses to about 46.2 µM), for the others: top-dose activity change, negative = growth inhibition, most hits filed as inhibitors | actives 15% (n = 420,000); note: nearly all actives have a fitted effect of over 55% in size
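Growth of hTDP1-complemented DT40 Tdp1-knockout cells is measured by ATP luminescence after at least 48 hr compound exposure at 37 °C, with DMSO substituting for the 20 nM CPT used in the parallel screen.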
HT1080-NT tox: kills 2HG-producing HT-1080-NT fibrosarcoma cells; actives 1.6% (n = 360,000); HT-1080-NT fibrosarcoma viability, CellTiter-Glo ATP luminescence, 48 h; AID 686970; Potency, µM (series often up to 46.1 µM), without a hit: top-dose activity, negative = less viability, hits mostly cytotoxic;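 note: NT is the 2HG producing partner of a matched IDH1 knockdown line; 0% = DMSO-treated cells and -100% = media-only wells without cells; nearly all actives have a fitted effect of over 55% in size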
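A 48-hour cytotoxicity screen used HT-1080-NT cells plated 2 hours before compound delivery. ATP-based CellTiter-Glo luminescence measured viability, normalized to DMSO and no-cell controls.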
KB-3-1 cytotox: kills parental KB-3-1 adenocarcinoma cells | KB-3-1 viability, CellTiter-Glo ATP luminescence, 72 h | Potency, µM (titrated, usually from 46.1 µM), hits mostly cytotoxic | actives 1.4% (n = 400,000) | AID 1347075; note: nearly all actives have a fitted effect of over 60% in size
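Multi-concentration cytotoxicity screen in KB-3-1 cells grown in DMEM lacking phenol red with 10% FBS. After 72 h at 37 °C with compound, ATP-dependent luminescence was recorded.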
HT1080 IDH1KD tx: HT-1080 IDH1 knockdown cell toxicity (counter line); HT-1080 IDH1 knockdown viability, ATP luminescence, 48 h; Potency, µM (titrated, usually from 46.1 µM), for inactives: at the highest dose activity, negative = toxicity, usual class: cytotoxic; actives 2% (n = 360,000);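 note: 0% = DMSO wells and -100% = cell-free medium wells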
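Knockdown cells (IDH1KD HT-1080) received compounds 2 h after plating at 750 cells/well and were kept 48 h at 37 °C in 5% FBS RPMI. A CellTiter-Glo luminescence read gave % activity for curve fitting.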
TDP1 cell CPT: DT40-hTDP1 cell growth loss with CPT. actives 12% (n = 420,000). Potency, µM (titrated, usually from 46.2 µM), for the others: at the top dose activity change, negative = growth inhibition, most hits filed as inhibitors. chicken DT40 Tdp1-/-;hTDP1 cells + 20 nM CPT, ATP luminescence, 48 h; note: nearly all actives have a fitted effect of over 55% in size
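Chicken DT40 Tdp1-/- cells stably complemented with human TDP1 were seeded at 400 cells/well in medium containing 20 nM camptothecin, exposed to pin-transferred compounds, and grown at 37 °C for at least 48 hr. Viability was read as ATP luminescence.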
An asterisk follows results filed as active; i = inactive; u = inconclusive; x = no result given; [ ] = remark or other dose. Calls come from the whole dose curve; as a rule, active = well fitted curve in the direction sought with a large enough effect; inconclusive = small, poorly fitted or top-dose-only effect, or another doubt; inactive = no such curve, though single readings can be large; an effect the other way counts as inactive or inconclusive. Unless noted, % is set by controls: 0 for no effect and ±100 for the full control effect; potency is the fitted concentration of half-maximal effect.

SMILES	KB-V1 cytotox	DT40 TDP1 no CPT	HT1080-NT tox	KB-3-1 cytotox	HT1080 IDH1KD tx	TDP1 cell CPT
O=C(Nc1nccs1)c1ccc(CSc2nnnn2-c2ccccc2)cc1	i	-59.5%	u	u	u	12.6µM*
COc1ccc(C(=O)N/N=C/c2ccc(N(C)c3ccccc3)cc2)cc1	i	23.1µM*	-22.6%	i	-12.8%	u
CNS(=O)(=O)c1cccc(C(=O)OCC(=O)/C=C2/N(C)c3ccccc3C2(C)C)c1	i	18.4µM*	-17.7%	i	-26.5%	20.6µM*
CC1=CC2=NC(=O)/C(=C\c3cc(C)n(-c4ccccc4F)c3C)C(=N)N2O1	i	29.1µM*	-3.5%	i	-16.7%	-16.6%
CCOc1cccc2sc(N(CCN(C)C)C(=O)/C=C/c3cccs3)nc12	i	23.1µM*	u	i	u	7.31µM*
O=C(Cn1c(=O)n(-c2ccc(Cl)cc2)c(=O)c2c3c(sc21)CCC3)c1ccccc1	i	u	x	i	x	u
CN1/C(=C\C(=O)COC(=O)CNC(=O)c2ccc3ccccc3c2)C(C)(C)c2ccccc21	i	10.3µM*	3.0%	i	-0.6%	18.4µM*
COc1ccccc1NC(=O)c1cc(-c2cc(OC)c(OC)c(OC)c2)nc2ccccc12	u	7.31µM*	-11.9%	i	-7.2%	9.2µM*
O=C(CNC(=O)c1ccc(Cl)cc1)OCC(=O)N1CCCC1	i	-10.2%	4.7%	i	13.6%	13.5%
CCOC(=O)c1ccc(NC(=O)CC2Nc3cccc4cccc(c34)NC2=O)cc1 (stereo not drawn)	x	2.59µM*	x	x	x	2.59µM*
Cc1cc(C(=O)NC2CCCc3c2cnn3-c2ccc(C)c(C)c2)no1 (stereo not drawn)	u	u	-1.3%	u	-16.0%	14.6µM*
Cc1ccc(C)c(NC(=O)c2ccc3nc(CCc4ccccc4)oc3c2)c1	i	-29.7%	x	i	x	-18.8%
Cc1cccc(OCc2nnc(SCC(=O)NCCc3ccccc3)o2)c1	i	-7.8%	1.4%	i	2.4%	-1.3%
OC(c1ccco1)c1nc(-c2cccs2)cs1 (stereo not drawn)	i	u	-15.7%	i	-14.7%	u
NCC1CCCCC1CC(=O)O (stereo not drawn)	x	-3.1%	x	x	x	-16.3%
Cc1ccc(CSCCNC(=O)c2cccc([N+](=O)[O-])c2)cc1	18.4µM*	u	-1.2%	i	-2.2%	u
Cc1csc2nc(CSc3ccc(Cl)cc3)cn12	i	23.1µM*	-0.7%	i	-7.2%	u
Clc1ccc(CN(CC2CCCO2)C(c2cccs2)c2nnnn2C2CCCC2)cc1 (stereo not drawn)	20.6µM*	6.51µM*	-17.2%	u	-12.7%	7.31µM*
Cc1cccnc1-c1cccc2c1OC(CNC(=O)Cc1c(C)noc1C)C2 (stereo not drawn)	x	-15.3%	x	x	x	7.5%[9.04 µM]
O=C(/C=C/c1ccccc1)Nn1cnc2ccccc2c1=O	i	-98.3%	-7.6%	u	-9.1%	16.4µM*
CCOc1ccc(NC(=O)CC2Nc3ccccc3NC2=O)cc1 (stereo not drawn)	i	6.5%	28.1%	i	6.1%	-4.6%
CC1(C(=O)NS(=O)(=O)C2CC2)CCN(C(=O)CSc2ccccc2)C1 (stereo not drawn)	i	12.9%	0.6%	i	15.5%	-22.5%
CCC1CCCCN1S(=O)(=O)c1ccc(C(=O)N(CCCN(C)C)c2nc3cc4c(cc3s2)OCO4)cc1 (stereo not drawn)	i	u	u	i	u	16.4µM*
Cc1cc(NC(=O)c2cnn(-c3ccccc3)c2-n2cccc2)ccc1Br	u	u	x	i	x	18.4µM*
COc1ccnc(Oc2ccccc2)c1C#N	i	-8.8%	8.5%	i	-3.9%	-9.7%
SMILES	KB-V1 cytotox	DT40 TDP1 no CPT	HT1080-NT tox	KB-3-1 cytotox	HT1080 IDH1KD tx	TDP1 cell CPT
C=CCn1c(SCC(=O)N(CCOC)c2c(N)n(CC(C)C)c(=O)[nH]c2=O)nc2ccccc21	i	-2.6%	-1.1%	i	9.3%	5.5%
Cc1ccccc1/C=N/Nc1ccnc2cc(Cl)ccc12	16.4µM*	u	u	u	u	10.3µM*
O=C(Cn1c(=O)nc(-c2ccccc2)c2ccccc21)NCCc1ccc(Cl)cc1	x	-23.7%	x	x	x	-6.5%
CCN(CC)S(=O)(=O)c1cc(-c2nn(C)c(=O)c3ccccc23)ccc1C	i	16.4µM*	-13.8%	i	-19.8%	23.1µM*
CSc1ccc(S(=O)(=O)NCCOc2ccccc2C)cc1	u	u	u	i	-12.3%	25.9µM*
Cn1nnnc1SCC1=C(C(=O)O)N2C(=O)[C@@H](NC(=O)[C@H](OC=O)c3ccccc3)[C@H]2SC1	x	-8.5%	x	x	x	-4.0%
c1ccc(-c2nc(-c3cnc4ccccc4n3)cs2)cc1	i	-18.5%	x	u	x	-41.3%
O=C(c1ccc(CS(=O)(=O)c2ccc(Br)cc2)o1)N1CCN(c2ccccn2)CC1	i	u	0.0%	i	2.5%	-25.0%
Cc1csc2nc(COC(=O)c3cccc(NC(=O)COc4ccc(Cl)cc4)c3)cc(=O)n12	x	-0.6%	x	x	x	-4.6%
CCC(c1ccc(O)c(O)c1)C(CC)c1ccc(O)c(O)c1 (stereo not drawn)	i	1.84µM*	23.1µM*	i	20.6µM*	2.91µM*
CN(C)c1cccc(CNC(=O)c2csc([C@H]3C[C@H](O)[C@@H](CO)O3)n2)c1	i	5.4%	11.4%	i	2.8%	-1.2%
COc1ccc(OCCNc2cc(N3CCCCC3)ccc2[N+](=O)[O-])cc1	i	23.1µM*	-12.5%	i	-2.8%	18.4µM*
COc1ccc(CN(CCCn2cnc3c(OC)ncnc32)CCCn2cnc3c(OC)ncnc32)cc1	i	u	12.6%	i	8.3%	u
c1ccc2c(-c3csc(-c4ccncc4)n3)c[nH]c2c1	u	14.6µM*	u	u	u	18.4µM*
O=C(C[n+]1cccc2cccc(O)c21)c1ccc(F)cc1	i	u	x	i	x	7.08µM*
Cc1ccc2nc(SCC(=O)N3CCC4(CC3)CC4C(=O)Nc3ccc(F)c(F)c3)[nH]c2c1 (stereo not drawn)	x	23.1µM*	x	x	x	u
O=C(Nc1ccccc1)C(Cl)C(=O)c1ccccc1 (stereo not drawn)	i	8.2µM*	7.7%	i	10.6%	6.51µM*
Cc1sc2ncnc(SCC(=O)NC3CCCC3)c2c1C	u	u	-2.3%	i	-8.0%	-16.8%
CCn1cc(C(=O)NCc2ccco2)c2cc(OC)c(OC)cc2c1=O	i	-3.6%	5.6%	i	8.5%	-21.2%
